Measured values published in PubChem BioAssay AID1347142 (National Center for Advancing Translational Sciences (NCATS), 2019).
Results filed as inconclusive are left out. A call without a number means that no potency is given here. Calls of active or inactive are those of the source. Calls follow the shape of the dose curve; as a rule, active = well fitted inhibition curve with a large enough effect; inconclusive = small, poorly fitted or top-dose-only effect; inactive = no such curve, though single readings can be large or run the other way.
Also: nearly all actives have a fitted effect of over 80% in size.
Potency is read from the fitted curve at half-maximal effect.

The compounds below were run against N-terminal Xaa-Pro-Lys N-methyltransferase 1 (Homo sapiens) (UniProt Q9BV86) (assay: qHTS Assay for Inhibitors of N-terminal methyltransferase 1 (NTMT1): ThioGlo3 Assay Confirmatory Screen, Round 1.). Conditions: NTMT1 SAHH-coupled ThioGlo3 fluorescence, 30 min; series mostly up to 56.8 µM.
N-terminal Xaa-Pro-Lys N-methyltransferase 1 (Homo sapiens), sequence (Q9BV86 whole entry, looked up): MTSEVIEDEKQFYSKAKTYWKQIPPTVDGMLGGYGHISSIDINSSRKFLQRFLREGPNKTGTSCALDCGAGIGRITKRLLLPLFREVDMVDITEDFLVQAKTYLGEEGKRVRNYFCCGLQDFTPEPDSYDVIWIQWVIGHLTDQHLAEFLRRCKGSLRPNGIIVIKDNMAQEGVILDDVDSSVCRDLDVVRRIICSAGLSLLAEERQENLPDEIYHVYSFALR
Description: Assay Submitter (PI): Rong Huang Ph.D, Purdue University, West Lafayette, IN 47907 The N-terminal methytransferase 1 is the first methyltransferase that methylates protein alpha-N-amines and plays an important role in regulating cell mitosis, chromatin interactions and DNA repair. It is observed to be over-expressed in various cancer patient tissues like malignant melanoma and colorectal cancer tissues. Knockdown of NTMT1 in cancer cells causes cell mitotic defects and enhances sensitivity to DNA damaging chemotherapeutics. […] These critical cellular processes in which NTMT1 is implicated, coupled with emerging links to cellular dysfunction, strengthen the inference that NTMT1 is a compelling novel anticancer target. Progress have been made in understanding the molecular properties of NTMT1 and the biological consequences of protein alpha-N-terminal methylation, but there are no specific small molecule probes available for NTMT1 to fully characterize its MTase activity. To address this unmet need, a panel of assay is created and established to enable quantitative high-throughput screening (qHTS) for novel, potent, and selective small molecule NTMT1 inhibitors. Two orthogonal qHTS that use different reagents (ThioGlo vs. MTaseGlo) are developed for primary robotic screening against the NCATS chemical library of more than 400,000 small molecules. Identified inhibitors are reacquired, validated, and further characterized. […] Early Translation Branch (ETB) National Center for Advancing Translational Sciences (NCATS) National Institute of Health (NIH)
Materials: NTMT1 enzyme, substrate SPKRIA, control peptide RCC1-6 is provided by the Huang laboratory. ThioGlo3 Assay: In brief, 125nM NTMT1 enzyme was dispensed into a 1536-well assay plate with Aurora Discovery BioRAPTR Flying Reagent Dispenser (FRD, Beckton-Dickenson). Compounds (at various concentration) or 1uM RCC1-6 (SPKRIA) control were transferred to the assay plate using the Kalypsys 1536-pintool apparatus. After 1 min of room temperature incubation, 1uL of substrate (100uM SAM, 10uM SAHH, 15uM ThioGlo3) was added to the wells bringing the final assay volume to 4uL. Initial (background) fluorescence readout (EX: 340nm, EM: 450nm) was then detected using the PerkinElmer ViewLux microplate imager and a final fluorescence readout was taken after 30 min of room temperature incubation. The data was normalized to the background fluorescence.
For `Nc1ncnc2c1ncn2[C@@H]1O[C@H](COP(=O)(O)OP(=O)(O)OP(=O)(O)O)[C@H]2OC3(O[C@H]21)C([N+](=O)[O-])=CC(=[N+]([O-])[O-])C=C3[N+](=O)[O-]` (stereo partly drawn), the Potency was “inactive”.
In the case of `Nc1ncnc2c1ncn2[C@@H]1O[C@@H]2COP(O)(=S)O[C@H]2[C@H]1O` (stereo partly drawn), the Potency is reported as “inactive”.
In the case of `CCNC(=O)[C@H]1O[C@@H](n2cnc3c(N)ncnc32)[C@H](O)C1O` (stereo partly drawn), the Potency is reported as “inactive”.
`Nc1ncnc2c1ncn2[C@@H]1O[C@H](COP(=O)(O)CP(=O)(O)O)[C@@H](O)[C@H]1O` was tested, and the Potency was “inactive”.
With `Nc1ncnc2c1ncn2[C@@H]1O[C@@H]2CO[P@](=O)(S)O[C@H]2[C@H]1O` the Potency was “inactive”.
With `Nc1ncnc2c1nc(Sc1ccc(Cl)cc1)n2[C@@H]1O[C@@H]2COP(O)(=S)O[C@H]2[C@H]1O` (stereo partly drawn) the Potency was “inactive”.
In the case of `CCN(CC)c1ncnc2c1ncn2[C@@H]1O[C@H](COP(=O)(O)OP(=O)(O)C(Br)(Br)P(=O)(O)O)[C@@H](O)[C@H]1O`, the Potency is reported as “inactive”.
For `COc1cc2nc(N3CCCN(C)CC3)nc(N(C)C3CCN(C)CC3)c2cc1OC`, the Potency was 24.1 µM (active).
